Source: PubChem BioAssay AID504882 (Broad Institute, 2011)
The campaign covered roughly 1,200 compounds. About 290 (24%) were called active. Roughly 9% stayed inconclusive and do not appear here. No rule for the calls is given here. Only a sample is shown. Entries with a potency or affinity are not part of this list.

Assay: cytotoxicity in EBV lymphoblastoid cells, dose response, cytotoxicity control, cell-based, plate reader, cherry-picks, set 2 (AID 504882);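 also: 0% = neutral control wells and -100% = positive control wells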
Settings: EBV lymphoblastoid cells (LCL) viability; series mostly up to 19.5 µM; activity change, negative = cytotoxicity: at the top concentration

| SMILES | activity change, negative = cytotoxicity |
| --- | --- |
| CCCSc1nc2cc(S(=O)(=O)N3CCOCC3)ccc2n1CC | -0.597% (inactive) |
| CCc1c(C)nc2cc(-c3ccc(OC)c(OC)c3)nn2c1NCC1CC1 | -40.8% (inactive) |
| CCN(CC(=O)NCc1ccc(F)cc1)CC(=O)Nc1cc(S(=O)(=O)N(C)C)ccc1C | 15% (inactive) |
| COc1cc(NCCCCCCN)c2ncccc2c1OC | 25.1% (inactive) |
| CN(C)/C=C/C(=O)c1ccc2noc(-c3ccccc3)c2c1 | 15% (inactive) |
| CCc1ccc(C(=O)COC(=O)c2cccc(N3C(=O)c4c(C)nc5ccccc5c4C3=O)c2)cc1 | 41.6% (inactive) |
| O=C(Cn1nc(C(F)(F)F)c2c1CCC2)NC1CCCCC1 | 13.4% (inactive) |
| OCc1cc(C(O)CNCCCCCCOCCCCc2ccccc2)ccc1O (stereo not given) | 18.7% (inactive) |
| Cc1cccc(NC(=O)c2cnc3ccccn3c2=O)c1 | 4.87% (inactive) |
| Cc1cccc(-n2ncc3c(N4CCOCC4)ncnc32)c1 | -6.17% (inactive) |
| CCOCCCn1c(=S)[nH]c2ncccc2c1=O | 2.14% (inactive) |
| Cc1ccn2c(c1)nc(=S)n2C(=O)c1ccccc1 | -0.036% (inactive) |
| CCC(C)N1C(=O)CCC1C(=O)N1CCN(c2ccc(F)cc2)CC1 (stereo not given) | 10.4% (inactive) |
| CNC(=O)c1[nH]cnc1C(=O)N[C@@H](CCCCNC(=O)OC(C)(C)C)C(=O)OC(C)(C)C | 10.2% (inactive) |
| CN(C)c1ccnc2sc(C(N)=O)c(N)c12 | 1.46% (inactive) |
| O=C(Nc1ccc(F)c(F)c1)C1CCCCC1 | 0.732% (inactive) |
| O=C(C[n+]1ccccc1)N/N=C/c1ccc(O)cc1 | 30.2% (inactive) |
| Cc1cc(OCC(=O)Nc2cnn(CCCC(=O)O)c2)ccc1Cl | 21.1% (inactive) |
| COC(=O)c1cccc2c1-c1ccccc1/C2=N/O | 5.57% (inactive) |
| Cc1cccc(S(=O)(=O)N2CCCc3ccccc32)c1 | 0.222% (inactive) |
| COc1ccc(S(=O)(=O)N2CCN(CC(=O)Nc3cc(OC)cc(OC)c3)CC2)cc1 | 13% (inactive) |
| COc1ccc(S(=O)(=O)NNC(=O)C2Cc3c(ccc4ccccc34)O2)cc1 (stereo not given) | 2.34% (inactive) |

| SMILES | activity change, negative = cytotoxicity |
| --- | --- |
| Cc1ccc(N2CCCCn3c2nc2c3c(=O)n(CC(=O)O)c(=O)n2C)cc1 | 13.5% (inactive) |
| Cc1ccc(N(Cc2cc3ccccc3[nH]c2=O)C(=O)c2ccco2)c(C)c1 | 13.3% (inactive) |
| COc1ccc(S(=O)(=O)N2CCC(C(=O)NC3CC3)CC2)cc1OC | 11.8% (inactive) |
| COc1ccc(-c2cnc(NCc3cc4c(cc3[N+](=O)[O-])OCO4)n2C)cc1 | 7.9% (inactive) |
| CNC1(C)[C@H]2CC[C@H](C2)C1(C)C (stereo not given in full) | 15.2% (inactive) |
| Cc1ccc(S(=O)(=O)N2CCC[C@H]2C(=O)Nc2ccccc2C)cc1 | 2.08% (inactive) |
| Cc1ccc(C(=O)CSc2nnnn2C(C)C)c(C)c1 | 4.09% (inactive) |
| CN1CCc2cccc3c2C1Cc1ccc(O)c(O)c1-3 (stereo not given) | 12.1% (inactive) |
| O=C(Nc1cc(Cl)ccc1Cl)C1Cc2ccccc2O/C1=N\O (stereo not given) | 5.33% (inactive) |
| CC(NC(=O)CCOc1ccccc1)c1ccccc1 (stereo not given) | 8.45% (inactive) |
| COc1cc2c(CCNC(C)=O)c[nH]c2cc1Cl | 12.4% (inactive) |
| COCC(=O)N(C)c1nnc(-c2ccccn2)s1 | 26% (inactive) |
| CC1(C)CC(NS(=O)(=O)c2ccc(F)cc2)CC(C)(C)N1 | 26.8% (inactive) |
| O=C(CC(c1ccc(F)cc1)c1ccco1)N1CCOCC1 (stereo not given) | 0.708% (inactive) |
| COc1ccc(C(=O)C(CN2CCOCC2)c2ccccc2)cc1F (stereo not given) | -82.4% (inactive) |
| O=C(Cn1cc(CNC(=O)C2CCCCC2)nn1)Nc1cc(C(F)(F)F)ccc1Cl | 9.71% (inactive) |
| C=CC[N+](C)(C)C/C(Cl)=C(\Cl)c1ccccc1 | -1.08% (inactive) |
| O=C1CCc2cc(OCCCCc3nnnn3C3CCCCC3)ccc2N1 | 10.6% (inactive) |
| Cc1nnc(NC(=O)CSc2nnc(Cc3cccn3C)n2CCc2ccccc2)s1 | 45.3% (inactive) |
| Cc1nnc(SCc2cnc(-c3ccc(C(C)C)cc3)s2)n1C | 4.92% (inactive) |
| COc1cc(/C=C2/SC(=S)N(Cc3ccccc3)C2=O)ccc1OCC(=O)O | 8.06% (inactive) |
| COc1ccc(/C=N/N=C/c2ccc(OC)c(OC)c2)cc1OC | 20.2% (inactive) |

| SMILES | activity change, negative = cytotoxicity |
| --- | --- |
| CCOc1ccc(S(=O)(=O)N2CCC(C(=O)NCCc3ccc(S(N)(=O)=O)cc3)CC2)cc1 | 10.4% (inactive) |
| NC(=O)c1ccccc1N/C=C/C(=O)c1cccs1 | -4.97% (inactive) |
| O=C(N/C(=C/c1ccc(Br)cc1)C(=O)N1CCOCC1)c1ccc(Br)o1 | 17.4% (inactive) |
| O=C(Nc1ncc(Br)s1)C(Cc1ccccc1)n1cccc1 (stereo not given) | -1.84% (inactive) |
| CN(C)CCC(c1ccccc1)c1ccccn1 (stereo not given) | 7.71% (inactive) |
| CCC(C)n1ncn(-c2ccc(N3CCN(c4ccc(OCC5COC(Cn6cncn6)(c6ccc(Cl)cc6Cl)O5)cc4)CC3)cc2)c1=O (stereo not given) | 8.73% (inactive) |
| CC(=C/c1ccccc1)/C=N/n1c(-c2ccncc2)n[nH]c1=S | 5.21% (inactive) |
| CCn1c(=O)c2c(cnn2C)c2ccccc21 | -1.53% (inactive) |
| Cn1cccc1/C=N/n1c(-c2ccc(Cl)cc2Cl)n[nH]c1=S | 13.1% (inactive) |
| OC(CCCN1CCCCC1)(c1ccccc1)c1ccccc1 | 14.8% (inactive) |
| COc1ccc(N2C(=O)C(Cl)=C(NCc3ccccc3)C2=O)cc1 | 21.9% (inactive) |
| COC(=O)[C@@]1(C)[C@H]2C(=O)N(Cc3ccccc3)C(=O)[C@H]2[C@H]2CN=C(SCc3ccc(Cl)cc3)N21 | 14.4% (inactive) |
| CC(C)Nc1nnc(SCC(=O)c2c(N)n(Cc3ccccc3)c(=O)n(C)c2=O)s1 | -5.09% (inactive) |
| CCN(C(=O)c1cc(OC)c(OC)c(OC)c1)C1CCCCC1 | 4.8% (inactive) |
| COC(=O)C1=NNC(C(=O)OC)C1c1ccccc1 (stereo not given) | 10.5% (inactive) |
| Cn1c(=O)c2c(ncn2CC(=O)Nc2cc(S(=O)(=O)N3CCCCC3)ccc2O)n(C)c1=O | 22.4% (inactive) |
| COCCN1Cc2cccc(C(=O)N3CCN(c4cc(C)ccc4C)CC3)c2C1=O | -0.546% (inactive) |
| O=C(Nc1cc(C(F)(F)F)cc(C(F)(F)F)c1)Nc1cnn(-c2ccc([N+](=O)[O-])cc2)c1C(F)(F)F | -5.69% (inactive) |
| CCOCCCn1cnc2c3cc(F)ccc3n(C)c2c1=O | 4.71% (inactive) |
| CCOC(=O)CCSc1nc(N2CCOCC2)c2c(c1C#N)CC(C)(C)OC2 | 20.7% (inactive) |
| COc1ccc(-c2cn3nc4c(nc3n2)CCCC4)cc1 | -0.376% (inactive) |
| COc1cccc(C(=O)OCn2nnc3ccccc3c2=O)c1OC | 17.8% (inactive) |

| SMILES | activity change, negative = cytotoxicity |
| --- | --- |
| Nc1nc(N)nc(-c2cc(Cl)ccc2Cl)n1 | 11.4% (inactive) |
| O=C(COc1ccc2ccccc2c1)NCCNC(=O)COc1ccc2ccccc2c1 | 13.9% (inactive) |
| O=c1c2cnn(-c3ccccc3)c2nc(-c2cccs2)n1-c1ccc(Br)cc1 | -8.44% (inactive) |
| CC1CC(C)CN(S(=O)(=O)c2ccc(NC(=O)CCN3C(=O)C4CC=CCC4C3=O)cc2)C1 (stereo not given) | 10.9% (inactive) |
| COc1ccc(S(=O)(=O)NCC(c2cccnc2)N2CCN(c3ccc(F)cc3)CC2)cc1C (stereo not given) | 13.6% (inactive) |
| CC(=O)c1sc(NC(=O)C2COc3ccccc3O2)nc1C (stereo not given) | 10.2% (inactive) |
| Cc1nc2ncccn2c1-c1csc(Nc2ccccc2)n1 | -27.8% (inactive) |
| O=C(COC(=O)c1cc2ccccc2cc1O)NCc1ccccc1 | 18% (inactive) |
| CCNc1nc(CN2CCOCC2)nc2sc3c(c12)CCC3 | 12% (inactive) |
| O=c1c(O)c(-c2ccc(O)c(O)c2)oc2cc(O)cc(O)c12 | 2.22% (inactive) |
| O=C(O)[C@@H]1[C@H]2C[C@H]3c4[nH]c5ccccc5c4CCN3C[C@@H]2CC[C@@H]1O | 5.86% (inactive) |
| CC1=NN(C(N)=S)C(=O)C1N=Nc1cccc(C(=O)O)c1 (stereo not given) | 22% (inactive) |
| Cc1ccc(C(=O)Nc2ccc3c(c2)OCCO3)c(Cl)c1 | 3.86% (inactive) |
| Cc1ccc(C)c(S(=O)(=O)N2CCN(C(=O)c3ccc(C)s3)CC2)c1 | 0.259% (inactive) |
| N#Cc1c(Nc2ccccc2)sc(C(=O)c2ccc(F)cc2)c1N | 15.1% (inactive) |
| CNC(=S)Nc1ccc2nc(C)c(C)nc2c1 | 19.5% (inactive) |
| Oc1[nH]c2ccccc2c1N=Nc1c(F)c(F)c(Cl)c(F)c1F | 8.45% (inactive) |
| CCn1nnc2cc(C(=O)NCCc3ccccc3F)ccc21 | 10.1% (inactive) |
| O=C(Nc1cccc(C(=O)O)c1)Nc1ccccc1Cl | 9.77% (inactive) |
| CCc1ccc(/C=N/NC(=O)c2ccccn2)cc1 | -13.3% (inactive) |
| Cc1ccc(C(=O)Nc2nnc(SCC(=O)N3CCCc4ccccc43)s2)cc1 | 7.65% (inactive) |
| CCC(Oc1ccccc1)C(=O)NC1CCSC1=O (stereo not given) | 9.69% (inactive) |

| SMILES | activity change, negative = cytotoxicity |
| --- | --- |
| O=C(O)/C=C/c1ccc2ccccc2n1 | 22.6% (inactive) |
| CN(C)CCN(Cc1ccc(Cl)cc1)c1ccccn1 | 11.6% (inactive) |
| Cc1ccc(C(=O)Nc2cccc(C(=O)O)c2)cc1S(=O)(=O)N1CCCCC1 | -1.48% (inactive) |
| CCCCN(c1ccccc1)c1ncnc(N)c1[N+](=O)[O-] | 3.49% (inactive) |
| O=C(N/N=C/c1cccc(O)c1)c1ccc2c(c1)OCCO2 | 9.59% (inactive) |
| O=C(NN1C(=O)C2C3C=CC(C4CC34)C2C1=O)c1cccc(Cl)c1 (stereo not given) | 20% (inactive) |
| CC(C)(C)n1nc(-c2ccc(F)cc2)c2c(N)ncnc21 | 22.3% (inactive) |
| COc1cc(OC)cc(-c2cc3nc(C)c(CCC(=O)O)c(C)n3n2)c1 | 8.49% (inactive) |
| CN(C)CC(C)(C)CNS(=O)(=O)c1ccc(OC(F)(F)F)cc1 | 15.3% (inactive) |
| COc1cccc(C2=CC(=O)C[C@H](c3ccc4c(c3)OCO4)C2)c1 | 4.25% (inactive) |
| CCCCCCNC(=O)O[C@]12C[C@@H](C(=O)OC)[C@@H](C(=O)OC)C[C@@]1(O)CN(S(=O)(=O)c1ccc(C)cc1)C2 | 12.3% (inactive) |
| COC(=O)CN(c1ccccc1F)S(=O)(=O)c1ccc(C)cc1 | -3.06% (inactive) |
| CN(CCNC(=O)C1CCN(S(=O)(=O)N2CCOCC2)CC1)CCc1ccccc1 | 6.51% (inactive) |
| O=c1c2cnn(-c3ccccc3)c2nc(-c2cccs2)n1-c1ccc(Cl)cc1 | -2.24% (inactive) |
| NNC(=O)c1cccc(COc2ccc3c(c2)CCC3)c1 | 2.55% (inactive) |
| S=c1[nH]nc(C2CCCCC2)n1/N=C/c1ccncc1 | -5.82% (inactive) |
| N#CC1=C(N)C(C#N)(C#N)C(c2cccnc2)C2CC(c3ccccc3)CC=C12 (stereo not given) | -16.7% (inactive) |
| COc1cc(CC(=O)N(c2ccccc2)c2nc(C)cs2)cc(OC)c1OC | -0.151% (inactive) |
| O=C(CN1C(=O)c2ccccc2S1(=O)=O)Nc1ncc(Cl)cc1Cl | 6.69% (inactive) |
| Cc1ccc(-n2c(=O)c3c(c4cc(C)ccc4n3C)n(CC(=O)NCC3CCCO3)c2=O)cc1 (stereo not given) | 6.18% (inactive) |
| COc1ccc(C)cc1S(=O)(=O)N(CC(=O)Nc1cc([N+](=O)[O-])ccc1C)c1ccc(C)c(C)c1 | 4.1% (inactive) |
| O=C(c1sc2cc([N+](=O)[O-])ccc2c1Cl)N1CCOCC1 | 14.3% (inactive) |
